Drawing on ChEMBL document CHEMBL4513146, “CO-ADD screening of Karazin Kharkiv National University (Ukraine) compounds”, this text covers Inhibition for 37 compounds.

In assay [1] the test system is Staphylococcus aureus. The settings on record: Concentration 32 ug.mL-1;; ASSAY_TEST Inhibition of Bacterial Growth; detection method Absorption (OD600); MEDIA CAMHB; plate type 384well; NBS; CORNING #3640; time 18 hr.
For assay [2], the system named is Escherichia coli. The settings on record: Concentration 32 ug.mL-1;; ASSAY_TEST Inhibition of Bacterial Growth; detection method Absorption (OD600); MEDIA CAMHB; plate type 384well; NBS; CORNING #3640; time 18 hr.

Potency and affinity values are given separately.

For the compound `Cc1nnc2c(=O)n(CC(=O)Nc3ccc(C(C)C)cc3)c3ccccc3n12`, the Inhibition in assay [1] is 18.68%; in assay [2], -2.69%.

In the case of `CCCCN(C)c1ccc2nnc(CCc3nc(-c4cccc(Br)c4)no3)n2n1`, the Inhibition in assay [1] is 7.62%; in assay [2] it was -1.77%.

Consider `Cc1nnc2c(S(=O)(=O)N(Cc3cccc(F)c3)c3cccc(F)c3)cccn12`, for which the results for the Inhibition in assay [1] and in assay [2] were 18.57% and 0.97%, respectively.

For `CCc1ccccc1Sc1nccn2c(=O)n(CC(=O)NCc3cccs3)nc12`, the Inhibition is recorded as 6.5% in assay [1] and -12.39% in assay [2].

With `Cc1cc(C)cc(NC(=O)Cn2nc3c4cc(-c5ccc(C)c(C)c5)nn4ccn3c2=O)c1`, the figures for the Inhibition in assay [1] and in assay [2] were 5.77% and -4.98%, respectively.

Take `COc1ccccc1-n1ccn2c(SCc3cccc(F)c3)nnc2c1=O`: the values for the Inhibition in assay [1] and in assay [2] were 11.17% and -7.27%, respectively.

As for `COc1ccc(Cl)cc1NC(=O)Cn1nc2c(Sc3ccc(C)cc3C)nccn2c1=O`, the figures for the Inhibition in assay [1] and in assay [2] were -3.15% and -8.38%, respectively.

`CC(C)c1nnc2c(=O)n(CC(=O)Nc3cccc(Br)c3)c3ccccc3n12`: the Inhibition in assay [1] is recorded as 13.16%; in assay [2], -0.75%.

For the compound `Cc1oc(-c2ccccc2)nc1CSc1nc2ccccc2n2c(C)nnc12`, the Inhibition in assay [1] is listed as 4.04%; in assay [2] it was 4.8%.

As for `O=C(Cn1nc2ccc(C(=O)NCc3ccccc3)cn2c1=O)Nc1ccc(Br)cc1`, the Inhibition in assay [1] is reported as 3.47%; in assay [2], -7.68%.

For the compound `O=C(CSc1nc2ccccc2n2cnnc12)N1CCN(c2ccc(F)cc2)CC1`, the Inhibition in assay [1] is given as 13.82%; in assay [2] it was 1.79%.

For `Cc1nnc2c(S(=O)(=O)N(Cc3ccc(F)cc3)c3ccc(F)c(F)c3)cccn12`, the Inhibition in assay [1] turned out to be 15.7%; in assay [2] it was 3.7%.

Regarding `COc1cccc(CSc2nnc3c(=O)n(-c4ccc(Br)cc4)ccn23)c1`, the Inhibition in assay [1] is given as 20.73%; in assay [2], -1.68%.

In the case of `O=C(CSc1nnc2c(=O)n(-c3cccc(F)c3)ccn12)Nc1ccc(Br)cc1`, the figures for the Inhibition in assay [1] and in assay [2] were 17.12% and -2.48%, respectively.

In the case of `COc1cc(NC(=O)CSc2nnc3c(=O)n(-c4ccccc4)ccn23)cc(OC)c1`, the values for the Inhibition in assay [1] and in assay [2] were 14.02% and 0.85%, respectively.

As for `COc1ccccc1-n1ccn2c(SCc3ccccc3F)nnc2c1=O`, the values for the Inhibition in assay [1] and in assay [2] were 11.33% and -2.76%, respectively.

Regarding `CCc1nnc2c(S(=O)(=O)N(Cc3ccccc3C)c3ccc(Cl)cc3)cccn12`, the Inhibition in assay [1] is -22.93%; in assay [2], -4.88%.

For the compound `Cc1ccc(-c2ccc3nn(CC(=O)N4CCN(c5ccccc5F)CC4)c(=O)n3n2)cc1C`, the Inhibition in assay [1] is recorded as 3.55%; in assay [2], -1.18%.

For the compound `COc1ccc(CN(c2cc(C)cc(C)c2)S(=O)(=O)c2cccn3cnnc23)cc1F`, the Inhibition in assay [1] is reported as -10.31%; in assay [2] it was -13.2%.

Regarding `O=c1c2nnc(SCc3ccccc3Cl)n2ccn1-c1ccc(F)c(F)c1`, the Inhibition was 11.5% in assay [1] and -3.79% in assay [2].

As to `COc1ccc(CNC(=O)Cn2nc3c4cc(-c5ccc(OC)cc5)nn4ccn3c2=O)cc1`, the Inhibition in assay [1] was -1.74%; in assay [2], -1.87%.

Regarding `COc1cc(NC(=O)Cn2nc3ccc(SC4CCCCC4)nn3c2=O)cc(OC)c1`, the Inhibition is -2.94% in assay [1] and -6.19% in assay [2].

`COc1ccc(NC(=O)Cn2nc3c(Sc4ccccc4)nccn3c2=O)c(OC)c1`: the Inhibition is -11.13% in assay [1] and -9.08% in assay [2].

As for `CCOc1ccccc1NC(=O)Cn1nc2c3cc(-c4ccc(OC)cc4)nn3ccn2c1=O`, the Inhibition in assay [1] was found to be 2.23%; in assay [2], 5.35%.

As for `Cn1c(=O)c2ccc(C(=O)NC3CCCC3)cc2n2c(SCc3c(F)cccc3Cl)nnc12`, the Inhibition in assay [1] is on record as 12.53%; in assay [2], 0.61%.

With `COc1ccc(C(C)NC(=O)CCc2nnc3ccc(-c4ccc(C)cc4)nn23)cc1OC` (centres undefined), the Inhibition turned out to be 4.62% in assay [1] and 2.29% in assay [2].

Consider `O=C(CSc1nnc2c3cc(-c4ccccc4)nn3ccn12)NCc1ccccc1Cl`, for which the Inhibition in assay [1] was -4.46%; in assay [2], -7.31%.

Turning to `Cc1nnc2c(S(=O)(=O)N(Cc3ccccc3)c3ccc(C(C)C)cc3)cccn12`, the Inhibition was 6.07% in assay [1] and -2.4% in assay [2].

With `CCCCOc1ccc(-c2cc3c4nnc(SCC(=O)N(CC)c5ccccc5)n4ccn3n2)cc1`, the Inhibition in assay [1] is reported as 7.98%; in assay [2], -2.57%.

Turning to `O=C(Cn1nc2ccc(-c3ccccc3)nn2c1=O)Nc1ccc(F)c(Cl)c1`, the Inhibition in assay [1] is 7.52%; in assay [2], -1.06%.

Turning to `O=c1n(Cc2cccc(C(F)(F)F)c2)nc2ccc(S(=O)(=O)N3CCCC3)cn12`, the Inhibition is recorded as 14.07% in assay [1] and -1.1% in assay [2].

`CCOc1ccc(-n2ccn3c(SCC(=O)c4cccc(OC)c4)nnc3c2=O)cc1`: the Inhibition is recorded as 10.49% in assay [1] and -5.2% in assay [2].

As to `COc1ccc(N(Cc2cccc(Cl)c2)S(=O)(=O)c2ccc3nnc(C)n3c2)cc1`, the values for the Inhibition in assay [1] and in assay [2] were 13.9% and 0.81%, respectively.

In the case of `N#CCn1nc2n(CCC(=O)NC3CCCCC3)c(=O)c3ccccc3n2c1=O`, the values for the Inhibition in assay [1] and in assay [2] were 8.56% and 0.43%, respectively.

Turning to `CSc1cccc(NC(=O)Cn2nc3c(Sc4ccccc4)nccn3c2=O)c1`, the Inhibition is listed as -5% in assay [1] and -10.44% in assay [2].

Take `COc1ccc(-c2cc3c4nn(CC(=O)Nc5ccc(C)c(F)c5)c(=O)n4ccn3n2)cc1`: the results for the Inhibition in assay [1] and in assay [2] were 0.97% and 2.58%, respectively.

In the case of `CCOc1ccc(-n2ccn3c(SCC(=O)NCc4ccc(Cl)cc4)nnc3c2=O)cc1`, the Inhibition came to 4.19% in assay [1] and 3.75% in assay [2].

As usually defined, the Inhibition is the change of the read-out against control, counted positive when it falls.
